Screen size: about 360,000 compounds; about 10,000 (2.8%) were called active. Not shown: some 4% with an inconclusive outcome. The entries come from a sample that favours actives as a whole. A number with no mark means an inactive call. Calls follow the shape of the dose curve; as a rule, active = well fitted inhibition curve with a large enough effect; inconclusive = small, poorly fitted or top-dose-only effect; inactive = flat fitted curve, though single readings scatter.
% is scaled to controls: 0 for no effect and ±100 for the full control effect; potency is read from the fitted curve at half-maximal effect.

For the test, the target named is Serine/threonine-protein kinase PLK1 (Homo sapiens) (UniProt P53350). Put plainly: qHTS for Inhibitors of PLK1-PDB (polo-like kinase 1 - polo-box domain): Primary Screen. Also: nearly all actives have a fitted effect of over 65% in size. As to max response, negative = inhibition: series mostly up to about 57 µM. To be noted: Plk1 PBD binding of FITC phosphopeptide, fluorescence polarization. The text has this: The polo-like kinase 1 (Plk1) is a member of a conserved subfamily of serine / threonine protein kinases that plays a pivotal roles in cell proliferation. It has a C-terminal non-catalytic region called the polo-box domain (PBD) that plays a crucial role in the subcellular localization of the Plk1. […] Furthermore, depletion of the overexpressed Plk1 by RNAi efficiently induces apoptotic cell death in cancer and reduces tumor growth in mouse xenograft models. Thus, targeting Plk1 is an appealing strategy for anti-cancer therapy. Therefore, this project aimed to screen the Molecular Libraries Small Molecule Repository (MLSMR) using a novel approach to find inhibitors that target the Plk1 PBD instead of the conventional N-terminal catalytic domain. This project employed a fluorescence polarization (FP) assay using a FITC-conjugated phospho-9-mer (p-9-mer) peptide and purified human Plk1 PBD protein. The identified small molecule inhibitors of Plk1 PBD can then further be developed into useful tools for biomedical and clinical research that complements or replaces current relevant disease therapy. NIH Chemical Genomics Center [NCGC] NIH Molecular Libraries Probe Centers Network [MLPCN] MLPCN Grant: MH100728 Assay Submitter (PI): Kyung Lee, NCI
Sequence of Serine/threonine-protein kinase PLK1 (Homo sapiens) (P53350 whole entry, looked up, the tested form may be a part): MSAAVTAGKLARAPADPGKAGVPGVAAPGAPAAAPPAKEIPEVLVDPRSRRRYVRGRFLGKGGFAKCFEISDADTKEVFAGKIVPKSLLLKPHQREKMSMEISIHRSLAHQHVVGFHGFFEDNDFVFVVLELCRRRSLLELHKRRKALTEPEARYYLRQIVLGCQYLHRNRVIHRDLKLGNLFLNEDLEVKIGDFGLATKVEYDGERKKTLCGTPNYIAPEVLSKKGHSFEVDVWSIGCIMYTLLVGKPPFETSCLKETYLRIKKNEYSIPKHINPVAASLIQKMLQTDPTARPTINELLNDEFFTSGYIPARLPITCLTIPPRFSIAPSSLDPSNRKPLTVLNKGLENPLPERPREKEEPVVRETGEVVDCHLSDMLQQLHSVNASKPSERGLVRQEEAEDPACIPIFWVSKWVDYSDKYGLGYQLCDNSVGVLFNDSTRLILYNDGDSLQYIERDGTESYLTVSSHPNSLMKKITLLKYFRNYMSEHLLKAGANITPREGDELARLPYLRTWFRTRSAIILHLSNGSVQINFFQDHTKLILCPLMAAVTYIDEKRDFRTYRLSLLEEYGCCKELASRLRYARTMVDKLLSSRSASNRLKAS
Four microliter of 25 nM FITC-p-9-mer + 60 nM Plk1 PBD in buffer solution (final concentrations 25 nM and 60 nM respectively) or 4 uL of 25 nM FITC-p-9-mer (final concentration 25 nM) in buffer will be dispensed into a 1,536 Greiner medium-binding black solid plate. Small molecules at final concentrations of 18 nM to 57 uM and positive control phospho-9-mer (sequence: Ac-PPLHSpTAI-NH2) at final concentrations 26 nM to 57 uM and phospho-13-mer (sequence: Ac-[…]pTAI-NH2) at final concentrations of 1 nM to 2.3 uM will be pin-transferred (23 nL) to the plate via a Kalypsys pin-tool robotics equipped with a 1,536-pin array. The reaction plate will be centrifuged for 1 min at 1000 rpm and incubated at room temperature for 10 min. The FITC fluorescence signals will be read using the PerkinElmer ViewLux plate reader at 480 / 20 nm excitation and 540 / 20 nm S and P polarization emission wavelengths. Reagent bottles will be kept submerged into 4 °C recirculating chiller bath and all liquid lines will be covered with aluminum foil to minimize degradation. Library plates will be screened starting from the lowest to the highest concentrations to minimize compound carryover. Vehicle only plates, with DMSO being pin-transferred instead of compound solutions, will be included regularly throughout the screen to record any systematic shifts in assay signal.
On the technique in general: qHTS replaces the single test concentration by a dilution series.
Regarding `CCc1nc2c(OCc3ccc(F)c(F)c3)cccn2c1N(C)C(=O)c1ccco1`, the max response, negative = inhibition is 1.07%. In the case of `CC(=O)N1c2ccc(S(=O)(=O)NCCC(=O)N(C)C3CCCCC3)cc2CC1C` (configuration not stated), the Potency was 2.99 µM (active).

In the case of `CCOC(=O)C1(C)NC(c2ccco2)C2C(=O)N(c3ccccc3)C(=O)C21` (configuration not stated), the max response, negative = inhibition is -2.81%. The same measure, in the same setting: with `O=C1CSC(=S)N1c1ccc(O)cc1` the figure was 1.87%. Consider `COc1ccc(C(O)c2nc(-c3ccc(OC)nc3)cs2)cc1` (configuration not stated), for which the max response, negative = inhibition is 6.19%.

Consider `COc1ccc(OC)c(CN2C(=O)CCC2(C)c2nnnn2Cc2ccccc2)c1` (configuration not stated), for which the max response, negative = inhibition is -0.666%. Consider `Cc1cc(C)n2nc(SCC(=O)NC(=O)NCc3ccco3)nc2n1`, for which the Potency is 16.8 µM (active). Still for that read-out and setting: with `COc1ccc(OC)c(Nc2nc(-c3ccc(O)c(O)c3)cs2)c1` the figure was 29.9 µM (active).

In the case of `O=C(Nc1ccc(Cl)c(C(F)(F)F)c1)C1Cc2c(-c3ccccc3Oc3ccccc3)ccnc2O1` (configuration not stated), the max response, negative = inhibition was -6%.

Take `O=C(Nc1ccc(Cl)cc1)C1Cc2c(-c3ccc4c(c3)OCO4)ccnc2O1` (configuration not stated): the max response, negative = inhibition is -2.05%.

As for `COc1ccc(C(=O)NCc2nnc(SCC(=O)NC3=NCCS3)n2C)cc1`, the max response, negative = inhibition is -0.0324%. For the molecule `O=C(NCc1ccco1)c1cccc(-c2ccc3nncn3c2)c1`, the max response, negative = inhibition is 6.92%.

In the case of `NC(=O)C1(N2CCCC2)CCN(Cc2ccccc2)CC1`, the max response, negative = inhibition was -7.37%.

Consider `CC(C(=O)NC1CCCC1)N(c1ccc(Oc2ccccc2)cc1)S(C)(=O)=O` (configuration not stated), for which the max response, negative = inhibition is -1.83%. `CC(C)c1nc(SCC(=O)Nc2cccc(C(=O)O)c2)c2c3c(sc2n1)CCCC3`: the Potency is 42.3 µM (active).

With `O=C(CCCN1C(=O)C(c2ccccc2)Oc2cccnc21)Nc1ccccc1Br` (configuration not stated), the max response, negative = inhibition was 3.26%.

Consider `COC(=O)CCC(=O)N1CCCC(CO)(Cc2ccccc2)C1` (configuration not stated), for which the Potency was 21.2 µM (active). Turning to `Cc1ccc(-n2c(SCC(=O)Nc3ccc4c(c3)OCO4)nnc2-c2ccoc2C)cc1`, the Potency was 23.8 µM (active).

For the molecule `COC(=O)c1ccc2nc(-c3ccc(Cl)cc3)c(Cc3cccc(F)c3)n2c1`, the max response, negative = inhibition was 1.38%. For `CC1(C(=O)NCc2cccc3ccccc23)CCN1Cc1ccc(-c2ccccc2)o1` (configuration not stated), the max response, negative = inhibition is -8.62%.

On to `CNS(=O)(=O)c1ccc2c(c1)[nH]c(=S)n2C`, for which the max response, negative = inhibition is -13.6%. `O=C(NCc1ccccc1)c1ccc(S(=O)(=O)Nc2cccc(C(F)(F)F)c2)cc1`: the max response, negative = inhibition is -14.9%. In the case of `CN(C)c1nc(=Nc2cccc(Cl)c2)ss1`, the Potency is 6.7 µM (active). Regarding `CC(=O)c1cccc(NC(=O)c2cc(C)nn2-c2ccccc2)c1`, the max response, negative = inhibition is 5.02%. In the case of `NS(=O)(=O)c1ccc(NC(=O)/C=C/c2ccccc2Cl)cc1`, the max response, negative = inhibition was 2.86%. Regarding `CCOC(=O)c1c(N)sc(C(C)=O)c1C`, the Potency is 21.2 µM (active). Turning to `COc1ccc(OCc2ccc(-c3nc4ccccc4c(=O)n3N)o2)cc1`, the max response, negative = inhibition is 2.15%. The same measure, in the same setting: to `CCCNC(=O)C1(C)CCN1C(=O)C1(c2ccccc2)CC1` (configuration not stated) belongs -4.48%. On the same count and under the same terms, to `COc1ccc(NC(=O)CCCOc2ccc(C(C)=O)cc2)cc1S(=O)(=O)N1CCCCC1` belongs 2.7%; to `CSc1ccccc1NC(=O)CN(C)CC(=O)Nc1ccc(Cl)cc1[N+](=O)[O-]`, -4.66%; to `N#Cc1ccc(/C=C2\CCn3c2nc2cc(C(=O)O)ccc2c3=O)cc1`, -8.35%. Regarding `Cc1cccc(-c2cnc(C(O)c3ccc4ccccc4c3)[nH]2)c1` (configuration not stated), the max response, negative = inhibition was -0.198%.

Consider `CCOC(=O)c1cc(-c2sc(NC(=O)c3ccccc3)nc2C)n(Cc2ccccc2)n1`, for which the max response, negative = inhibition is 7.73%. The same measure, in the same setting: with `Cc1c(C(=O)NCC2CC2)sc(=O)n1Cc1cccc(F)c1` the figure was 3.08%. Take `O=C(c1ccc(F)cc1)N1CCC(n2nnc3ccccc32)CC1`: the max response, negative = inhibition is -7.84%. Consider `CC[C@@H]1CC2=C(C(=O)OC(C)(C)O2)[C@@H](CC)O1`, for which the max response, negative = inhibition is 0.545%. Regarding `O=C(Cc1ccccc1Cl)N1CCN(c2ccccn2)CC1`, the max response, negative = inhibition was -14.6%. Turning to `COc1ccc(C2CC(c3ccccc3)=NN2C(=O)COC(=O)COc2ccccc2)cc1` (configuration not stated), the max response, negative = inhibition was -2.07%. Regarding `CCOC(=O)[C@]12CCC=C1N(Cc1ccco1)C(=O)[C@H](CC(=O)NCc1cccc(C(F)(F)F)c1)C2`, the max response, negative = inhibition was -26%. Take `Cc1cc(C(=O)CC#N)c(C)n1CC(F)(F)F`: the max response, negative = inhibition is -1.11%.

As to `COc1ccc(-n2nc(C(=O)NCC(=O)N3CCCCCC3)c3ccccc3c2=O)cc1Cl`, the max response, negative = inhibition is 4.93%. Same read-out and setting: with `NNC(=O)c1cnn(-c2ccccc2)c1C(F)(F)F` the figure was -2.55%.

Values taken from PubChem BioAssay AID720504 (National Center for Advancing Translational Sciences (NCATS), 2013).
